HSD17B inhib = blocks hydroxysteroid 17-beta dehydrogenase activity | Q99714 | recombinant HSD17B10, NADH fluorescence kinetic | Potency, µM (series often up to 57.1 µM), usual class: inhibitors | 7.6% of 75,000 active | AID 893;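 also: the protocol describes HADH2 (HSD17B10) and not the HSD17B4 of the title; nearly all actives have a fitted effect of over 70% in size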
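Enzyme plus compound, 15 min room temperature; substrate mix added (NAD+ 1 mM, beta-hydroxybutyryl-CoA 90 uM final); plates read kinetically for NADH fluorescence. HADH2 was His-tagged, E. coli-derived, 20 nM.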
HADH2 inh = inhibitors of human HADH2 dehydrogenase | Potency, µM (series often up to 57.1 µM), actives largely listed as inhibitors | AID 886 | Q99714 | 3.4% of 73,000 active | recombinant HADH2, NADH fluorescence, beta-hydroxybutyryl-CoA; also: nearly all actives have a fitted effect of over 60% in size
Target sequence (Q99714 whole entry, looked up, one chain of several): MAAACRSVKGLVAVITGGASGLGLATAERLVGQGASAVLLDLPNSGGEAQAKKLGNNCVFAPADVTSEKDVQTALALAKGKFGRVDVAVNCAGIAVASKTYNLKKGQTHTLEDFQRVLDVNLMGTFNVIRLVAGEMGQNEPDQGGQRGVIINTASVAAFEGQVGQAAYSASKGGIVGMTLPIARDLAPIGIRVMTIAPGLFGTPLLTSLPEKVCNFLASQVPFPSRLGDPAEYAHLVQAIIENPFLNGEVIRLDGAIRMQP
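His-tagged recombinant enzyme from E. coli, 20 nM, preincubated 15 min RT with compound; reaction started with 1 mM NAD+ and 90 uM beta-hydroxybutyryl-CoA in 100 mM Tris-HCl pH 9.0. NADH fluorescence (ex 360/em 450) read over 4 min; last-minus-first difference.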
4MU fluor = 4-MU region autofluorescence. compound autofluorescence, 340/450 nm, 4-MU equivalents; stronger effect = higher value. max dye-equivalent concentration, M. 11% of 59,000 active. AID 589; in the data active = max dye-equivalent concentration above about 10 nM; inconclusive = mostly about 1.1 nM to 9.6 nM
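Compounds in 100 mM Tris, pH 8.0, incubated 15 min at room temperature, then fluorescence read at 340 nm excitation/450 nm emission. Signal converted to 4-MU dye-equivalent concentration using an on-plate six-point 4-MU standard curve.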
AID923 = qHTS Assay for Allosteric/Competitive Inhibitors of Caspase-1: Spectroscopic Profiling in AFC Spectral Region. compound fluorescence, AFC spectral region (405/520 nm). Potency, µM (top dose mostly 57.5 µM), usual class: activators. 1.1% of 75,000 active. AID 923, 2007
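Titrations up to 57 uM read every 20 sec for 3 min (405/520 nm) with 50 nM caspase 1 and 5 uM Ac-WEHD-AFC, pH 7.5 HEPES buffer. Fluorescence-vs-time intercept gave baseline, scaled against on-plate AFC standard.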
CRE Fsk mod = CRE-bla signaling modulation under forskolin stimulation | CHO CRE-bla reporter (cAMP response element driving beta-lactamase), forskolin EC10, beta-lactamase ratio | Potency, µM (top dose mostly 38.2 µM), most hits filed as activators | 2.5% of 71,000 active | AID 662; active = well fitted activation curve with a large enough effect in the signal ratio, with a control signal flat, not every such curve was filed as active; inconclusive = small, poorly fitted or top-dose-only effect, or effect the other way, or a change in a side signal; the % refers to the signal ratio
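The 460nm/530nm emission ratio after CCF4 loading defined %Activity, from which AC50 values were obtained. CRE-bla CHO cells received compound dilution series together with an EC10 level of NKH 477 for 3 hours at 37 degrees Celsius.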
A350 fluor = compounds fluorescent in Alexa 350 spectral region; Compound autofluorescence, 340/450 nm, Alexa 350 dye-equivalents; stronger effect = higher value; max dye-equivalent concentration, M; 11% of 59,000 active; AID 590; in the data active = max dye-equivalent concentration above about 10 nM; inconclusive = mostly about 1.1 nM to 9.6 nM
A number is an active result; 0 = inactive; ? = inconclusive; - = no result given; [ ] = dose if it differs, or a comment. The list is not random: actives were taken first. Their share in the collection is about 14%. Unless noted, calls follow the shape of the dose curve; as a rule, active = well fitted curve in the direction sought with a large enough effect; inconclusive = small, poorly fitted or top-dose-only effect, or another doubt; inactive = no such curve, though single readings can be large; an effect the other way counts as inactive or inconclusive.

SMILES	HSD17B inhib	HADH2 inh	4MU fluor	AID923	CRE Fsk mod	A350 fluor
COc1ccc(C2C3=C(CCCC3=O)Nc3nc(C(F)(F)F)nn32)c(OC)c1OC (configuration not stated)	?	0	2.8e-08M	0	?	2.5e-08M
Cc1nc(Nc2ccccc2)c2nc(-c3ccccc3)n(CCCN3CCCCC3C)c2n1 (configuration not stated)	32µM	0	-	0	0	-
CN(C(=O)c1ccc(NC(=O)c2cnccn2)cc1)C1CCCCC1	0	0	1.4e-06M	0	0	9.2e-07M
CCC(C)=O	0	0	-	0	0	-
Cc1nc(NC2CCCCC2)c2nc(-c3ccccc3)n(CCN3CCCC3)c2n1	13µM	0	-	0	0	-
CCOC(=O)CSC(CC)C(=O)Nc1nnc(C(C)C)s1 (configuration not stated)	0	0	-	0	10µM	-
COCCn1c(SCC(=O)Nc2ccccc2)nc2c1c(=O)[nH]c(=O)n2C	0	0	-	0	?	-
Cc1cc(=O)oc2c(O)c(O)ccc12	0	-	-	0	-	-
Cc1cc(C(=O)O)ccc1[C@H](N)C(=O)O	0	0	-	0	?	-
CCC1=C2CC[C@H]3C(=O)N(CC)C(=O)[C@H]3[C@H]2[C@@]2(C)C(=O)N(CC(=O)OC)C(=O)N2C1=O	0	-	-	0	-	-
COc1ccccc1-c1ccc2ncnc(NCc3cccnc3)c2c1	?	?	0	0	?	0
COc1cccc(C2C3=C(CCCC3=O)Nc3nc4ccccc4n32)c1OC (configuration not stated)	3.2µM	13µM	3.9e-07M	0	?	3.3e-07M
COc1cc2cc(CN(CCO)S(=O)(=O)c3ccccc3Cl)c(=O)[nH]c2cc1OC	25µM	0	2.6e-07M	0	?	3.3e-07M
COc1ccc(NS(=O)(=O)c2c(C)[nH]c(=O)[nH]c2=O)c(OC)c1	0	0	0	0	0	0
CCSc1nc2n(n1)C(c1cccc(F)c1)C1=C(CCCC1=O)N2 (configuration not stated)	?	?	6.3e-08M	0	0	7.7e-08M
COc1ccccc1CNc1cc(-c2ccccc2OC)ncn1	25µM	0	0	0	?	0
c1cncc(-c2cncnc2NCc2cccs2)c1	0	0	0	0	0	0
Cc1cc(NC(=O)Nc2ccc(N(C)C)cc2)c2cc(F)cc(F)c2n1	0	0	-	0	0	-
CCn1c(SCC(=O)O)nnc1C1CCCCC1	0	0	0	0	0	?
Cc1nc(NC2CCCCC2)c2nc(-c3ccccc3)n(CC3CCN(C)CC3)c2n1	25µM	0	-	0	0	-
COC(=O)c1cccc(C23CC4(C2)[C@H](CN(Cc2cccnc2)[C@@H]4c2ccccc2)C3c2ccccc2)c1 (some centres not stated)	0	-	-	0	-	-
Nc1nnc(CCC2CCCCC2)s1	0	0	0	0	0	0
Cc1ccc2[nH]c(=O)c(CN(CCCO)S(=O)(=O)c3c(C)ccc4nsnc34)cc2c1	0	0	0	0	0	0
CC(=O)N1CCC2(CC1)CN(Cc1ccccc1)C2	0	0	0	0	0	0
CCOc1ccc(C2CC(=O)NC3=C2C(=O)CCC3)cc1 (configuration not stated)	0	0	0	0	0	0
SMILES	HSD17B inhib	HADH2 inh	4MU fluor	AID923	CRE Fsk mod	A350 fluor
COCCCn1cnc2oc3nc4ccccc4nc3c2c1=O	?	32µM	4.1e-06M	0	?	7.5e-06M
NC(=O)CN1C(=O)C2CCCCN2C(=O)c2ccccc21 (configuration not stated)	0	0	3.6e-08M	0	0	3.6e-08M
COc1ccc(-c2cc(C(=O)Nc3ccccc3SC)no2)cc1OC	?	0	6.9e-08M	0	0	8.9e-08M
COC(=O)c1cc(N2C(=O)C3C(C2=O)C2(C)C=CC3(C)O2)ccc1Cl (configuration not stated)	?	?	-	0	?	-
CCOC(=O)c1cc2c(=O)n(C)c3ccccc3c2s1	?	0	1.9e-08M	0	?	1.9e-08M
Cc1nn(-c2ccccc2)c2sc(C(=O)OCN3C(=O)c4ccccc4C3=O)cc12	?	0	-	0	1.6µM	-
